In PubChem BioAssay (NCATS):
Records with an inconclusive call do not appear. Where a call stands in place of a potency, no number is given. Active and inactive are the calls of the source. Calls follow the shape of the dose curve; as a rule, active = well fitted inhibition curve with a large enough effect; inconclusive = small, poorly fitted or top-dose-only effect; inactive = no such curve, though single readings can be large or run the other way.

target: Retinaldehyde dehydrogenase 3 (Homo sapiens) (UniProt P47895); assay: qHTS for Inhibitors of the Aldehyde Dehydrogenase Family (ALDH1A3) Validation screen (AID 2061312); conditions: ALDH1A3 enzyme inhibition qHTS validation, fluorescence; series mostly up to 84.7 µM; also: nearly all actives have a fitted effect of over 45% in size

Row | Structure (SMILES) | Potency
1 | Clc1ccc(C(c2ccccc2Cl)C(Cl)Cl)cc1 (stereo not drawn) | inactive
2 | O=C(O)C1CCCN(CCC=C(c2ccccc2)c2ccccc2)C1 (stereo not drawn) | inactive
3 | O=C1c2c(O)cc(O)cc2OC(c2ccc(O)c(O)c2)C1O (stereo not drawn) | inactive
4 | COc1cc(SC)ccc1C(=O)N1CCC(Cc2ccccc2)CC1 | inactive
5 | CC(C)NCC(O)c1ccc(O)c(O)c1 (stereo not drawn) | inactive
6 | O=C1NC(=O)c2cc(Nc3ccccc3)c(Nc3ccccc3)cc21 | inactive
7 | O=c1cc(-c2ccccc2F)[nH]c2cc3c(cc12)OCO3 | inactive
8 | CCN1/C(=C/C(C)=O)Sc2ccc(OC)cc21 | inactive
9 | C/C=C/CC(C)C(O)C1C(=O)NC(CC)C(=O)N(C)CC(=O)N(C)C(CC(C)C)C(=O)NC(C(C)C)C(=O)N(C)C(CC(C)C)C(=O)NC(C)C(=O)NC(C)C(=O)N(C)C(CC(C)C)C(=O)N(C)C(CC(C)C)C(=O)N(C)C(C(C)C)C(=O)N1C (stereo not drawn) | inactive
10 | CCN(CC)CCNC(=O)c1ccc(N)cc1 | inactive
11 | CNC[C@H](O)c1cccc(O)c1 | inactive
12 | CC(=O)[C@H]1CCC2C3CC=C4C[C@@H](OS(=O)(=O)O)CC[C@]4(C)C3CC[C@@]21C (stereo partly drawn) | inactive
13 | O=C(N[C@@H](Cc1ccccc1)C(=O)CCl)OCc1ccccc1 | inactive

target: Retinal dehydrogenase 2 (Homo sapiens) (UniProt O94788); assay: qHTS for Inhibitors of the Aldehyde Dehydrogenase Family (ALDH1A2) Confirmation screens (AID 2061314); conditions: ALDH1A2 enzyme inhibition qHTS confirmation; series mostly up to 45.9 µM; also: nearly all actives have a fitted effect of over 65% in size; also: potency is read from the fitted curve at half-maximal effect

Row | Structure (SMILES) | Potency
14 | CC(C)(C)OC(=O)N1CCN(c2cnc(NCc3ccc(-c4ccc(C#N)cc4)o3)nc2)CC1 | 8.96 µM (active)
15 | CC(C)(C)OC(=O)N1CCN(c2ncc(NCc3ccc(-c4ccc(C#N)cc4)o3)cn2)CC1 | 12.6 µM (active)
16 | CC(C)NCC(O)c1ccc(O)c(O)c1 (stereo not drawn) | inactive
17 | CCC(NC(C)C)C(O)c1ccc(O)c(O)c1 (stereo not drawn) | inactive
18 | CC(C)(C)OC(=O)N1CCN(c2ccc(NCc3ccc(-c4ccc(C#N)cc4)o3)cc2)CC1 | 7.94 µM (active)
19 | O=C(O)/C=C/c1ccc(O)c(O)c1 | inactive
20 | CC(C)(C)OC(=O)N1CCC(c2ccc(NCc3ccc(-c4ccc(C#N)cc4)o3)cc2)CC1 | 8.91 µM (active)
21 | O=C(O)CN(CCOCCOCCN(CC(=O)O)CC(=O)O)CC(=O)O | inactive
22 | CCN(CC)CCNC(=O)c1ccc(N)cc1 | inactive
23 | CC(C)(C)OC(=O)N1CCN(c2cccc(NCc3ccc(-c4ccc(C#N)cc4)o3)c2)CC1 | inactive
24 | N#Cc1ccc(-c2ccc(CNc3ccc(N4CCC(C(F)(F)F)CC4)cc3)o2)cc1 | inactive
25 | CC(C)(C)OC(=O)N1CCN(c2cnc(NCc3ccc(-c4ccc(C#N)cc4)o3)cn2)CC1 | 1.79 µM (active)
26 | CCOC(=O)C1CCN(c2ccc(NCc3ccc(-c4ccc(C#N)cc4)o3)cc2)CC1 | 31.6 µM (active)
27 | CCN1CCc2nc(N)oc2CC1 | inactive
28 | O=C(N[C@@H](Cc1ccccc1)C(=O)CCl)OCc1ccccc1 | 0.798 µM (active)

target: Retinaldehyde dehydrogenase 3 (Homo sapiens) (UniProt P47895); assay: qHTS for Inhibitors of the Aldehyde Dehydrogenase Family (ALDH1A3) Primary screen (AID 2061315); conditions: ALDH inhibition qHTS; series mostly up to 56 µM

Row | Structure (SMILES) | Potency
29 | CC(C)(C)OC(=O)N1CCN(c2cnc(NCc3ccc(-c4ccc(C#N)cc4)o3)nc2)CC1 | inactive
30 | CC(C)(C)OC(=O)N1CCN(c2ncc(NCc3ccc(-c4ccc(C#N)cc4)o3)cn2)CC1 | inactive
31 | CC(C)(C)OC(=O)N1CCN(c2ccc(NCc3ccc(-c4ccc(C#N)cc4)o3)cc2)CC1 | inactive
32 | C/C=C/CC(C)C(O)C1C(=O)NC(CC)C(=O)N(C)CC(=O)N(C)C(CC(C)C)C(=O)NC(C(C)C)C(=O)N(C)C(CC(C)C)C(=O)NC(C)C(=O)NC(C)C(=O)N(C)C(CC(C)C)C(=O)N(C)C(CC(C)C)C(=O)N(C)C(C(C)C)C(=O)N1C (stereo not drawn) | inactive
33 | CC(C)(C)OC(=O)N1CCC(c2ccc(NCc3ccc(-c4ccc(C#N)cc4)o3)cc2)CC1 | inactive
34 | CCN(CC)CCNC(=O)c1ccc(N)cc1 | inactive
35 | CC(C)(C)OC(=O)N1CCN(c2cnc(NCc3ccc(-c4ccc(C#N)cc4)o3)cn2)CC1 | inactive
36 | N#Cc1ccc(-c2ccc(CNc3ccc(N4CCC(C#N)CC4)cc3)o2)cc1 | inactive

target: Aldehyde dehydrogenase 1A1 (Homo sapiens) (UniProt P00352); assay: qHTS for Inhibitors of the Aldehyde Dehydrogenase Family (ALDH1A1) Confirmatory screens (AID 2061316); conditions: ALDH inhibition qHTS; series mostly up to 47.3 µM; also: nearly all actives have a fitted effect of over 65% in size; also: potency is read from the fitted curve at half-maximal effect

Row | Structure (SMILES) | Potency
37 | CC(C)(C)OC(=O)N1CCN(c2cnc(NCc3ccc(-c4ccc(C#N)cc4)o3)nc2)CC1 | 10.1 µM (active)
38 | CC(C)NCC(O)c1ccc(O)c(O)c1 (stereo not drawn) | inactive
39 | O=C(O)/C=C/c1ccc(O)c(O)c1 | inactive
40 | CC(C)(C)OC(=O)N1CCC(c2ccc(NCc3ccc(-c4ccc(C#N)cc4)o3)cc2)CC1 | 12.7 µM (active)
41 | O=C(O)CN(CCOCCOCCN(CC(=O)O)CC(=O)O)CC(=O)O | inactive
42 | CCN(CC)CCNC(=O)c1ccc(N)cc1 | inactive
43 | CC(C)(C)OC(=O)N1CCN(c2cccc(NCc3ccc(-c4ccc(C#N)cc4)o3)c2)CC1 | 7.12 µM (active)
44 | N#Cc1ccc(-c2ccc(CNc3ccc(N4CCC(C(F)(F)F)CC4)cc3)o2)cc1 | 6.34 µM (active)
45 | CC(C)(C)OC(=O)N1CCN(c2cnc(NCc3ccc(-c4ccc(C#N)cc4)o3)cn2)CC1 | 4.49 µM (active)
46 | CCOC(=O)C1CCN(c2ccc(NCc3ccc(-c4ccc(C#N)cc4)o3)cc2)CC1 | 7.98 µM (active)
47 | N#Cc1ccc(-c2ccc(CNc3ccc(N4CCC(C#N)CC4)cc3)o2)cc1 | 5.04 µM (active)
48 | O=C(N[C@@H](Cc1ccccc1)C(=O)CCl)OCc1ccccc1 | 0.318 µM (active)
